High-throughput results deposited in PubChem BioAssay by several laboratories.
SENP6 inh – SENP6 protease inhibitors, primary screen, biochemical, luminescence, uHTS | Recombinant SENP6 catalytic domain, aminoluciferin luminescence | 1.8% of 330,000 active | inhibition, % at 10 µM;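 active = inhibition above about 50% at the single tested dose, limit read from the data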;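 note: plate controls were DMSO wells with enzyme for no effect and DMSO wells lacking enzyme for full effect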
Target sequence (Q9GZR1 628-1112 limits assumed): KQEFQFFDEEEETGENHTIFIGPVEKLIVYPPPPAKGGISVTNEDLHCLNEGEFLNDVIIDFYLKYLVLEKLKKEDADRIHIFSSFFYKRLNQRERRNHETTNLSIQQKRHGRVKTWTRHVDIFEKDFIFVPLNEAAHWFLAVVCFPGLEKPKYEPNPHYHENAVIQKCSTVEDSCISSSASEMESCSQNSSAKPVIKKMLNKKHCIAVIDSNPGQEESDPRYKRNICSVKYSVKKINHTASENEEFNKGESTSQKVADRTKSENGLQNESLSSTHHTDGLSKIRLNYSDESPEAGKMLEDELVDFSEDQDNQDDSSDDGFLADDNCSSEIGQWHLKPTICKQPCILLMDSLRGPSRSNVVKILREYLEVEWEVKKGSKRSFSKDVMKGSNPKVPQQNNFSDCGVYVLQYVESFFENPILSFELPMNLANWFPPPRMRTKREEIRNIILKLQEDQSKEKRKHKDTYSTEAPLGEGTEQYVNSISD
SENP8 block-1 – human SENP8 protease inhibitors, primary screen, biochemical, fluorescence, Nedd8 protein substrate, uHTS | Sentrin-specific protease 8 (Homo sapiens), Q96LD8 | recombinant SENP8 | inhibition, % at 20 µM | 0.64% of 360,000 active; in the data active = inhibition mostly above about 40%, no sharp cut-off; inactive = mostly below about 27%
SENP7 block – SENP7 protease inhibitors, primary screen, biochemical, luminescence, uHTS; Sentrin-specific protease 7 (Homo sapiens), Q9BQF6; recombinant SENP7, Z-RLRGG-aminoluciferin luminescence, 40 min; 1.5% of 330,000 active; inhibition, % at 5 µM;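 active = inhibition above about 50% at the single test dose, limit read from the data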;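 note: plate controls were DMSO with enzyme for no effect and no enzyme buffer wells for full effect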
EBI2 antag – EBI2 receptor antagonists, beta-arrestin recruitment, primary screen, cell-based, luminescence, 7a,25-OHC stimulation, uHTS. G-protein coupled receptor 183 (Homo sapiens), P32249. 7a,25-OHC stimulated. inhibition, % at 5 µM. 0.81% of 360,000 active; in the data active = inhibition above about 38%;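 note: enzyme fragment complementation signal reports receptor beta-arrestin coupling in cells; 0% = agonist plus DMSO wells and 100% = wells without agonist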
SENP8 block-2 – SENP8 protease inhibitors, primary screen, biochemical, luminescence. Sentrin-specific protease 8 (Homo sapiens), Q96LD8. purified SENP8, Z-RLRGG-aminoluciferin cleavage. inhibition, % at 10 µM. 1.2% of 330,000 active. AID 2540, 2010; in the data active = inhibition above about 50%
AHR act – AHR activators, primary screen, cell-based, luminescence, luciferase reporter, human; Aryl hydrocarbon receptor (Homo sapiens), P35869; AHR-responsive luciferase reporter cells; activation, % at 5 µM; 2.5% of 320,000 active; in the data active = activation above about 47%;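 note: 0% = vehicle wells and 100% = reference agonist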
AHR act confirm – AHR activators, confirmation, cell-based, luminescence, luciferase reporter, human; shares compounds with AHR act; human cells, AHR-responsive luciferase reporter; activation, % at 9 µM; 87% of 2,300 active; AID 2845, 2010; in the data active = activation above about 49%;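 note: HepG2 hepatoma cells carrying a DRE-driven firefly luciferase reporter; 0% = vehicle wells and 100% = reference agonist wells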
PXR act counter – human PXR activators, counter-screen for AHR activator project, cell-based, luciferase luminescence. shares compounds with AHR act. cell-based PXR reporter. activation, % at 11.6 µM. 88% of 2,300 active; in the data active = activation above about 11%;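 note: human hepatoma DPX-2 cells expressing full-length human PXR; 0% = DMSO and 100% = reference agonist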
Starred values were filed as active, the others as inactive; i = inactive; . = no result given. Most compounds without a hit are left out; they make up all but 5% or so of the library.

SMILES	SENP6 inh	SENP8 block-1	SENP7 block	EBI2 antag	SENP8 block-2	AHR act	AHR act confirm	PXR act counter
O=C(NC(c1ccc(Cl)cc1)c1cnccn1)C1CCN(Cc2cccc(C(F)(F)F)c2)CC1 (stereo unspecified)	.	24.2	.	-0.8	.	.	.	.
COc1ccc2sc(-c3ccc(SC)cc3)c(C#CCO)c2c1	1.8	i	-9.2	11.3	3.1	85.2*	90.2*	33.9*
Nc1nc(NCC2CCCO2)nc(Nc2cccc(Cl)c2)c1[N+](=O)[O-] (stereo unspecified)	-10.5	19.7	-10.7	-9.1	-12.1	99.0*	27.3	16.2*
O=c1c2[nH]c3ccc(F)cc3c2ncn1CCCn1ccnc1	0.5	-75.2	7.0	0.7	-0.4	95.7*	81.4*	17.5*
COc1ccc(-c2[nH]c(-c3ccc(F)cc3)nc2SCC(=O)NCc2ccco2)cc1OC	3.7	-361.6	-8.1	22.2	4.0	80.4*	63.1*	57.2*
COc1ccc(S(=O)(=O)N(C)C[C@H]2Oc3ncc(C#CC4(O)CCCC4)cc3C(=O)N([C@@H](C)CO)C[C@@H]2C)cc1	.	13.2	.	-0.8	.	.	.	.
Cc1ccc(/C=N/n2cc(-c3ccccc3)[nH]c2=S)s1	-4.9	10.9	4.5	18.0	-5.7	96.0*	84.5*	.
CCOc1ncccc1C(=O)Nc1nnc(C)s1	10.4	4.5	0.3	3.5	3.2	-3.2	.	.
CN1CCN(c2nc(-c3ccc(Br)cc3)nnc2-c2ccccc2)CC1	13.1	15.2	5.6	-3.2	9.4	131.8*	90.2*	48.8*
Cc1cccc(Nc2nc3ccccc3n3nnnc23)c1	-7.6	-52.4	-1.7	4.7	4.1	30.4	.	.
Cc1noc(C(=O)Nc2ccc3c(c2)OCO3)c1Cl	3.7	14.5	9.2	-7.5	11.5	124.8*	147.6*	25.5*
C=CCn1cc(/C=C2/NC(=O)NC2=O)c2ccccc21	-2.9	-48.3	-8.9	-9.8	-10.0	97.0*	90.7*	35.3*
c1cncc(CNc2cccc(-c3nc4ccccc4[nH]3)c2)c1	-28.7	-400.1	34.6	-2.0	7.1	167.0*	112.3*	137.3*
CCOC(=O)C1CCCN(C2=NC(=O)/C(=C/c3ccc(OC)cc3OC)S2)C1 (stereo unspecified)	-13.4	-51.4	-2.6	10.0	-5.0	.	.	.
Cc1cccc(NC(=O)c2ccccc2O)c1C	-4.7	-54.0	0.2	-7.8	-1.7	38.2	.	.
Cn1c(=O)n(CCc2ccccc2)c(=O)c2c1ncn2Cc1ccccc1	-10.2	14.2	-6.9	10.6	-7.2	80.6*	94.5*	28.1*
Nc1c(C(=O)N/N=C/c2ccc(Cl)cc2)cnn1-c1ccccc1	4.2	-40.5	6.0	20.2	7.7	37.6	.	.
COc1ccc(-c2nc3n(c2C)Cc2ccccc2-3)cc1	28.0	-440.7	9.7	12.8	-3.1	80.1*	149.0*	17.2*
O=C1C(Cl)=C(NC(=O)c2ccccc2)C(=O)C(Cl)=C1NC(=O)c1ccccc1	-4.5	34.4	8.0	31.9	8.8	12.8	.	.
COc1ccc(-c2[nH]c(-c3ccccc3)nc2SCC(=O)NCc2ccco2)cc1OC	-3.8	-458.0	-14.7	7.1	-10.3	121.1*	68.2*	75.1*
CCc1ccc(NC(=O)c2[nH]c(C)c(C(C)=O)c2C)cc1	37.3	-21.8	10.5	7.4	1.0	19.8	.	.
O=C(Nc1ccc(N2CCOCC2)c(Cl)c1)c1ccccc1F	-2.3	8.4	7.1	6.6	-17.1	-9.8	.	.
O=C(CCC(C(=O)c1ccccc1)c1ccccc1)c1ccccc1 (stereo unspecified)	.	13.8	.	17.5	.	.	.	.
O=c1nc(-c2ccccc2)c2ccccc2[nH]1	2.9	-363.8	4.8	-11.1	3.0	4.0	.	.
